Screening data: PubChem BioAssay, several laboratories
PostGolgi yeast = phenotypic screen on post-Golgi transport, primary screen; hit rate 0.9% among 98,000; post-Golgi transport phenotypic cell assay; inhibition, % at 10 µM;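 also: yeast cells grown in 1536-well plates; yeast grown about 18 h at 30C before absorbance read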
PLAP act = PLAP enzyme activators, biochemical, luminescence, HTS; AID 696, 2007; hit rate 1.2% among 96,000; purified PLAP enzyme, luminescent substrate read-out; stronger effect = higher value; activation fold at 20 µM; Alkaline phosphatase, placental type (Homo sapiens), P05187; in the data active = activation fold above about 2
hDAT+cocaine = changed hDAT dopamine uptake under cocaine IC80, either direction, primary screen, cocaine antagonist project, cell-based, LLC-PK1 hDAT, [14C]-dopamine uptake, MLSMR; B-score at 10 µM; hit rate 1.3% among 110,000; LLC-PK1 hDAT cells, [14C]-dopamine uptake with cocaine IC80; actives deviate in either direction;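 active = Z score or B-score, a plate-position-corrected score, falls beyond the plate's 99.7% confidence bounds, in either direction; inactive = both scores lie inside the 99.7% bounds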;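 also: scored against the spread of the other compound wells on the same plate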
Target sequence (Q01959 whole entry, looked up): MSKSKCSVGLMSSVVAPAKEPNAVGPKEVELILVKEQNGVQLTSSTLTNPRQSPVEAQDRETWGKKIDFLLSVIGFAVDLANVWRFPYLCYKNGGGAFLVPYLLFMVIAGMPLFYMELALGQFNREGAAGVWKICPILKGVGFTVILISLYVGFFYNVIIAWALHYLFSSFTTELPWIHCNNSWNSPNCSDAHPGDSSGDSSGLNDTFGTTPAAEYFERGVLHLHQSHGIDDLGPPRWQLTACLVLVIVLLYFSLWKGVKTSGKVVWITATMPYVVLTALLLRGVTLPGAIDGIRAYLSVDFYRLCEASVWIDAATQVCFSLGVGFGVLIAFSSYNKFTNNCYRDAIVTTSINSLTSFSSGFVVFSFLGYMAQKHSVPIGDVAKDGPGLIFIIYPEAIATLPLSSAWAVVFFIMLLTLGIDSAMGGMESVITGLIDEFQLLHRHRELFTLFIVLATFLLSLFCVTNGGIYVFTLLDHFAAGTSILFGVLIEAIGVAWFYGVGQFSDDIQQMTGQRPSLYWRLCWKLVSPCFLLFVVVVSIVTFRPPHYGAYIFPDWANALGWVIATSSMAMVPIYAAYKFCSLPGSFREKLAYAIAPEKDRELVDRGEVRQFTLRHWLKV
Cav3 T inh = Cav3.2 calcium influx blockers – cell-based, Fluo-4 calcium fluorescence, FDSS, MLSMR library, primary screen; Cav3.2-expressing cells; stronger effect = lower value; B-score at 10 µM; AID 449739, 2010; Voltage-dependent T-type calcium channel subunit alpha-1H (Homo sapiens), O95180; hit rate 4% among 100,000;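 active = single-dose well whose peak fluorescence ratio is a statistical outlier from its plate by either plate-standardised score or position-corrected B-score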
D1 mod = D1 CRE-luciferase signal change, two-sided – cell-based, HEK293 D1, dopamine EC30, D1 allosteric modulator project, primary screen | B-score at 10 µM | D(1A) dopamine receptor (Homo sapiens), P21728 | hit rate 5.9% among 58,000 | dopamine EC30 potentiation; actives deviate in either direction | AID 641, 2007;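 active = luminescence count or its row- and column-corrected plate score outside the 99.7% band of the plate's sample wells, on either side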
PostGolgi ctrl = growth inhibition of yeast control strain, primary screen, counter-screen for post-Golgi transport modulator project; efflux-deficient yeast background strain, growth absorbance A615, 16 h; inhibition, % at 10 µM; hit rate 5% among 98,000
Active calls of the source: *; · = no result given. Sampled rows, rich in hits. Any-hit rate of the full collection: about 12%. Rule as the data show it, unless noted: active = inhibition above about 30%; inactive = the rest.

SMILES | PostGolgi yeast | PLAP act | hDAT+cocaine | Cav3 T inh | D1 mod | PostGolgi ctrl
COC(=O)c1c(NC(=O)Cc2cccs2)sc(C(=O)NC2CCCCC2)c1C | · | · | -0.122 | 1.05 | · | ·
Cc1cccc(NS(=O)(=O)c2ccc3c(c2)OCCO3)c1 | 16.2 | 1.2 | -0.324 | -0.732 | · | -0.6
Clc1ccccc1CSc1nnc(Cn2cnc3ccccc32)n1-c1ccccc1 | 9.9 | 1.3 | 2.1 | -2.17 | · | 7.7
Cc1c(Cl)c([N+](=O)[O-])nn1CC(=O)NC(C)C1CC2CCC1C2 (stereo not drawn) | 9.4 | 0.9 | 0.767 | -8.24* | · | 5.9
CC(C)OC(=O)c1ccc(N2C(=O)C3CC=CCC3C2=O)cc1 (stereo not drawn) | 9.4 | 0.8 | 0.394 | · | 1.21 | -0.9
CCOc1ccc(OCC)c(NC(=O)CCn2cccc2)c1 | -0.1 | 0.9 | -0.231 | 0.299 | 0.525 | 9.5
Cc1occc1-c1nnc(SCC(=O)N2CCCc3ccccc32)n1Cc1ccco1 | 0.8 | 1.5 | 0.22 | -3.28 | -2.62* | 1.5
O=C(c1cc(-c2cccs2)nc2ccccc12)N1CCN(S(=O)(=O)c2ccccc2)CC1 | 7.2 | 1.7 | 1.14 | -4.27* | · | 26.8
COC(=O)c1[nH]c2ccc(Cl)cc2c1NC(=O)CN1CCc2cc(OC)c(OC)cc2C1 | 4.5 | 1.7 | 2.37 | 0.0147 | -0.012 | 30.7*
COC(=O)c1cc(=O)n2c(-c3ccccc3)csc2n1 | 14.9 | 1.1 | 0.382 | -0.025 | 0.018 | 6.1
COc1cc(C(=O)Nc2sc3c(c2C#N)CCN(C(C)=O)C3)cc(OC)c1OC | 1.8 | 1.2 | 0.897 | -0.173 | · | 31.0*
Cc1cc(Nc2ccccc2)n(-c2nc3ccccc3[nH]2)n1 | 2.6 | 1.1 | 0.598 | 0.896 | 0.32 | 41.2*
CCCCOc1cccc(C(=O)NNC(=S)NC2CCCCC2)c1 | · | · | 1.07 | -5.85* | · | ·
O=C(CCl)Nc1ccc(Oc2cnc3ccccc3n2)cc1 | -4.4 | 0.9 | -1.83 | 1.13 | · | 5.1
CCn1c(CSc2nnc(-c3ccc4c(c3)OCO4)o2)nc2cc(S(=O)(=O)N(C)C)ccc21 | -2.6 | 1.5 | 1.43 | 2.24 | · | 2.4
CCCCC(NC(C)=O)c1nc2ccccc2n1CCCC (stereo not drawn) | -3.9 | 1.2 | · | · | -1.01 | 13.9
O=c1cc(N2CCCCC2)c(-c2ccccc2)nn1Cc1ccc(Cl)cc1Cl | 1.7 | 1.4 | 0.556 | -1.73 | · | 27.6
CCOC(=O)Cn1c(CN(Cc2ccccc2)Cc2ccccc2)nc2c1c(=O)n(C)c(=O)n2C | 9.2 | 1.5 | 3.79* | -4 | 0.0446 | 19.2
CCOC(=O)c1ccc(NS(=O)(=O)c2cc(C)ccc2OC)cc1 | -10.2 | 1.4 | -0.00292 | -2.36 | · | 12.6
CC(=O)c1cccc(NC(=O)C2CCN(S(=O)(=O)c3ccc(F)cc3)CC2)c1 | 12.5 | 0.8 | 0.0792 | 0.513 | -0.0453 | -8.0
CCC(=O)Nc1ccccc1C(=O)NC1CCCCC1 | -7.4 | 0.9 | 0.118 | -1.08 | · | 6.5
COc1ccc(-c2nc(-c3ccccc3)nc(N3CCN(C)CC3)c2C#N)cc1 | -3.3 | 1.2 | 0.07 | 0.429 | · | 33.2*
Cc1cc(N(C)C)c(C#N)c(N2CCOCC2)n1 | 1.2 | 1 | 0.0661 | -0.0625 | · | 9.2
Clc1ccc(-c2nc3cnccn3c2NC2CCCC2)cc1 | 21.7 | 1.1 | 0.174 | -5.02* | · | 31.2*
O=C(CSc1nnc(-c2cccnc2)n1-c1ccccc1)N1CCN(c2ccc(F)cc2)CC1 | -0.5 | 1.7 | 0.257 | 4.04* | · | -7.0
SMILES | PostGolgi yeast | PLAP act | hDAT+cocaine | Cav3 T inh | D1 mod | PostGolgi ctrl
COc1cccc(OCCCCCCN2CCOCC2)c1 | 45.1* | 1.7 | 0.3 | 0.296 | · | 21.1
Cc1ccc(S(=O)(=O)Oc2ccc(C(c3c(C)[nH][nH]c3=O)c3c(C)[nH][nH]c3=O)cc2)cc1 | 3.8 | · | -0.989 | 0.103 | · | 9.8
Cc1c(Br)c([N+](=O)[O-])nn1C(C)C(=O)Nc1c(C)n(C)n(-c2ccccc2)c1=O (stereo not drawn) | -3.2 | 1 | -0.0869 | -0.274 | · | 2.4
Cc1cc(-c2cc(C(=O)NCc3ccccc3)on2)nc(NC2CCCC2)n1 | · | · | -0.289 | -0.113 | · | ·
O=C(O)c1ccccc1-c1ccccc1C(=O)NCCCO | -4.1 | 1.1 | 0.931 | 0.00181 | · | 6.3
O=CN/C=C/c1cc(O)ccc1O | · | · | -0.558 | 0.662 | · | ·
